Experimental data reported in ChEMBL document CHEMBL1961873, “Compounds: GSK PKIS; Assays: Nanosyn kinase panel” (2012).

Tests used:
[1] = molecular target: Protein kinase C gamma type (Homo sapiens) (UniProt P05129); conditions: at 1 µM;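 note: each value is an averaged percent inhibition of the enzyme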
[2] = molecular target: T1, Protein kinase C iota type (Homo sapiens) (UniProt P41743); conditions: at 0.1 µM
T1 sequence (whole entry): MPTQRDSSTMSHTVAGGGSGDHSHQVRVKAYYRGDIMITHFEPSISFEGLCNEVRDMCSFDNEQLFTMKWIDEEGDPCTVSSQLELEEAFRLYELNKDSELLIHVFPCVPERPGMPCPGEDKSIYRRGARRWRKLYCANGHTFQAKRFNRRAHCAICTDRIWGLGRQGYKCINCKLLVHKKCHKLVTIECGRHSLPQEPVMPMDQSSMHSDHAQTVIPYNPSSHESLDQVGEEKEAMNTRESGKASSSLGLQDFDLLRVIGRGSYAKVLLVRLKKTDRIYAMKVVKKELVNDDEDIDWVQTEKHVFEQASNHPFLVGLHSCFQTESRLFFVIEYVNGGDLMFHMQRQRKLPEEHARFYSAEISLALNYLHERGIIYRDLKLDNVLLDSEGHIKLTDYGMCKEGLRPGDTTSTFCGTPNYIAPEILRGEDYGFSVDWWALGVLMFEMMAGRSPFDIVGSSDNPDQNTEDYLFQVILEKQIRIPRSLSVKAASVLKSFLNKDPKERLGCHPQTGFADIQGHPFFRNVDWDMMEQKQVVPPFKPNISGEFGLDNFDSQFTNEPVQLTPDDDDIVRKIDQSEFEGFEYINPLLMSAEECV

[3] = molecular target: T1, Protein kinase C iota type (Homo sapiens); conditions: at 1 µM
[4] = molecular target: Protein kinase C theta type (Homo sapiens) (UniProt Q04759); conditions: at 0.1 µM
Chain of Protein kinase C theta type (Homo sapiens) (Q04759 whole entry, looked up): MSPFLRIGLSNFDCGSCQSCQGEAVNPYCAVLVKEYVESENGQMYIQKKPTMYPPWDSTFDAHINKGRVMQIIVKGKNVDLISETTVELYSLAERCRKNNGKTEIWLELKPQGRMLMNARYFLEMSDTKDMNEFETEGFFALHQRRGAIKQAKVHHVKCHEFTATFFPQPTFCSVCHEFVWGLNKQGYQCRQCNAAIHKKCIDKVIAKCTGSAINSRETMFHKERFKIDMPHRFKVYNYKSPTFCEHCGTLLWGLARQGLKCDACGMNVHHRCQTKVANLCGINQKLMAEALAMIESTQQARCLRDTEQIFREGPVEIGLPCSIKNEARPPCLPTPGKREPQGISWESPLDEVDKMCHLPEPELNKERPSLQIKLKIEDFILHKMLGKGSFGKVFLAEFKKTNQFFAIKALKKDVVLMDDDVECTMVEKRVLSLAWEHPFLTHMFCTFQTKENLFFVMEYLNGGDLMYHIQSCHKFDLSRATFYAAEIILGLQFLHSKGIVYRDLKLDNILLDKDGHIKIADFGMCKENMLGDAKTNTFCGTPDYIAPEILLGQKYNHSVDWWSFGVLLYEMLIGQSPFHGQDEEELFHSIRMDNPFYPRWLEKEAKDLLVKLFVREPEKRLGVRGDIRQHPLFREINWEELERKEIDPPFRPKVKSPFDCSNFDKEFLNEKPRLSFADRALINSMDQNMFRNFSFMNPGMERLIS

[5] = molecular target: Protein kinase C theta type (Homo sapiens) (UniProt Q04759); conditions: at 1 µM
[6] = molecular target: Protein kinase C beta type (Homo sapiens) (UniProt P05771); conditions: at 0.1 µM
Chain of Protein kinase C beta type (Homo sapiens) (P05771 2-671 limits assumed): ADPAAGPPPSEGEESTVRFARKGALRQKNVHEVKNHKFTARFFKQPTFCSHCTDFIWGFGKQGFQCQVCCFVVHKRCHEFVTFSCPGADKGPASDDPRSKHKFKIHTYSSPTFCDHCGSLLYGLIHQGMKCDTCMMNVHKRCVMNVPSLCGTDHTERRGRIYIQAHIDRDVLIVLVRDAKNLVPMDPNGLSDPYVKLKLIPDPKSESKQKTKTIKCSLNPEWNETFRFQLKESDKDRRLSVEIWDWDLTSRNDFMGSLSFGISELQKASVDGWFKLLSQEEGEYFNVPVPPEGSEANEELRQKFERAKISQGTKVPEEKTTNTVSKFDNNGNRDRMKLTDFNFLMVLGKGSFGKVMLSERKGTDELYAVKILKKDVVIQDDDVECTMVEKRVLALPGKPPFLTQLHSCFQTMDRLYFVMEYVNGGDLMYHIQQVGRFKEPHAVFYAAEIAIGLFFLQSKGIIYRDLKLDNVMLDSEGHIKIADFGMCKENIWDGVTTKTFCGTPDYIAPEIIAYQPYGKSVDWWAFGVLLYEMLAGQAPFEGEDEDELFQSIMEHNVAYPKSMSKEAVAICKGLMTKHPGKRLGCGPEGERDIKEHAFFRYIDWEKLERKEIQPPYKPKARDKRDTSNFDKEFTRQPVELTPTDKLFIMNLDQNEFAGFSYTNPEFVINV

[7] = molecular target: Protein kinase C beta type (Homo sapiens) (UniProt P05771); conditions: at 1 µM
[8] = molecular target: T2, Serine/threonine-protein kinase D1 (Homo sapiens) (UniProt Q15139); conditions: at 0.1 µM
T2 sequence (whole entry): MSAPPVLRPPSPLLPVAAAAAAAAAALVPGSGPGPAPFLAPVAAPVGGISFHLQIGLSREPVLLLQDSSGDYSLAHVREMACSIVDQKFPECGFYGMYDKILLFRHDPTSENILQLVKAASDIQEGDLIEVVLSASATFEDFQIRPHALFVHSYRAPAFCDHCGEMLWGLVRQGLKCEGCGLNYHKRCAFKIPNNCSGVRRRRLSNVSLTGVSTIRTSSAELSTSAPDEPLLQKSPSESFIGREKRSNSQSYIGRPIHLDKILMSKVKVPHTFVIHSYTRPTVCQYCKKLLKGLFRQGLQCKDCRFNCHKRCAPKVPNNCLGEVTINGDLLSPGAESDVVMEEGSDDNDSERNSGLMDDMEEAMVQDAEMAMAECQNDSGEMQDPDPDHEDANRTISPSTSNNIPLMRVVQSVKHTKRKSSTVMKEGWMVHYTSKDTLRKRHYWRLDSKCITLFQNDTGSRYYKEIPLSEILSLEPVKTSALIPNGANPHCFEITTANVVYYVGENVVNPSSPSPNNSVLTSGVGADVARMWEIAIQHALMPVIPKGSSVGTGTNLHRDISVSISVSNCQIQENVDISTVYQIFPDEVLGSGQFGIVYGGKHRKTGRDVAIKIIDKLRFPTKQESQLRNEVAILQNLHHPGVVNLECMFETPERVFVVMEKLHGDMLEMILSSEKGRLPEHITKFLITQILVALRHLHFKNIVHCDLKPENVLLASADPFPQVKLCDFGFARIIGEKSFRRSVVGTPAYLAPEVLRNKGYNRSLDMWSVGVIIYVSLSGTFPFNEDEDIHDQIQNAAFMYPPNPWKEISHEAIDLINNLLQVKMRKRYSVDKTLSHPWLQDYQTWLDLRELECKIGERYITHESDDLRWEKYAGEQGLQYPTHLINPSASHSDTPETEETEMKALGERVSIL

[9] = molecular target: T2, Serine/threonine-protein kinase D1 (Homo sapiens); conditions: at 1 µM
[10] = molecular target: T3, Serine/threonine-protein kinase D2 (Homo sapiens) (UniProt Q9BZL6); conditions: at 0.1 µM
T3 sequence (whole entry): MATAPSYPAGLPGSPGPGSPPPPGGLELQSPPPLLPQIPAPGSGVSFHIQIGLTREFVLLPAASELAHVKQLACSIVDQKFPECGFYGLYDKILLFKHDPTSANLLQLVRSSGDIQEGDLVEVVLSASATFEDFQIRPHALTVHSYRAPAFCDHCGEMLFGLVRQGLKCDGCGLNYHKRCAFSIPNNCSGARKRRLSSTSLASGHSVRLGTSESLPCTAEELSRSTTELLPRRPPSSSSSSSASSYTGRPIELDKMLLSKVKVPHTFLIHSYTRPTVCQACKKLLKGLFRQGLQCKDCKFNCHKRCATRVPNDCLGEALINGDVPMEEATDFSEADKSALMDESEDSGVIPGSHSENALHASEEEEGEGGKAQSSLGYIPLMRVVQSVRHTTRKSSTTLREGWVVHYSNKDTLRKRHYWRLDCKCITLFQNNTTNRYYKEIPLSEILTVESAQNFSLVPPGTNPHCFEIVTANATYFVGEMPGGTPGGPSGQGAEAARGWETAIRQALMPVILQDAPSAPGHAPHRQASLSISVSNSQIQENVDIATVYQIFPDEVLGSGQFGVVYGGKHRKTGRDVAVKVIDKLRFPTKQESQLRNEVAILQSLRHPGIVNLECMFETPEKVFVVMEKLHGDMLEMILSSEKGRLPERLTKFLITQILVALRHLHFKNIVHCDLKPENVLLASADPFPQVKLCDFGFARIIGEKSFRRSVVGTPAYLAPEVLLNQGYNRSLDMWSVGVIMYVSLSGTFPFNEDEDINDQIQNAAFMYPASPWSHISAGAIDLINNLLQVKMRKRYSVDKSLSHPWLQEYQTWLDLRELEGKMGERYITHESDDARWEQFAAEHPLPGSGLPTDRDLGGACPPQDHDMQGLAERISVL

[11] = molecular target: T3, Serine/threonine-protein kinase D2 (Homo sapiens); conditions: at 1 µM
[12] = molecular target: T4, Serine/threonine-protein kinase D3 (Homo sapiens) (UniProt O94806); conditions: at 0.1 µM
T4 sequence (whole entry): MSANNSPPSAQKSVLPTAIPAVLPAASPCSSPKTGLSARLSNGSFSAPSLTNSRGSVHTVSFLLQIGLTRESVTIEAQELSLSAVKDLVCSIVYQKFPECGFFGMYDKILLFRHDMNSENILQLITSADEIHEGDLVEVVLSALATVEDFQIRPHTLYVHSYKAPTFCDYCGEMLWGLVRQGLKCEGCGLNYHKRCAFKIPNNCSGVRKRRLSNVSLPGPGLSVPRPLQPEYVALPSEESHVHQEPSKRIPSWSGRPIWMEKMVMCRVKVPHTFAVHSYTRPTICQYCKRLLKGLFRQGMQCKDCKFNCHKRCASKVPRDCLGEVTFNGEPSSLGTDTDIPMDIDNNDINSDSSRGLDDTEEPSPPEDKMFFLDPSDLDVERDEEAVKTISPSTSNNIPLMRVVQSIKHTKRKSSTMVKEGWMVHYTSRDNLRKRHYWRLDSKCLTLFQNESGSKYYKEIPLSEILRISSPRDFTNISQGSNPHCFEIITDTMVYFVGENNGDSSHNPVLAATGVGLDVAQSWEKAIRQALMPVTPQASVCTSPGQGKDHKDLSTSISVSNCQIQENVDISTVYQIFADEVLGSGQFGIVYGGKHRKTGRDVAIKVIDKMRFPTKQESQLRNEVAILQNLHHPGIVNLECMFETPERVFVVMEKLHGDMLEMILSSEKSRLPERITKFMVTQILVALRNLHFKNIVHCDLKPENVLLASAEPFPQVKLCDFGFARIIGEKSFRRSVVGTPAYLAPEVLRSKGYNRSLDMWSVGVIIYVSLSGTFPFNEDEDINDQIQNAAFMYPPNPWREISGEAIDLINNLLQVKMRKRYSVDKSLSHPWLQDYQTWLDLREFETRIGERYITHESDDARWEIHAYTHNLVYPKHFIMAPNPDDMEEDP

[13] = molecular target: T4, Serine/threonine-protein kinase D3 (Homo sapiens); conditions: at 1 µM
[14] = molecular target: T5, cGMP-dependent protein kinase 1 (Homo sapiens) (UniProt Q13976); conditions: at 0.1 µM
T5 sequence (whole entry): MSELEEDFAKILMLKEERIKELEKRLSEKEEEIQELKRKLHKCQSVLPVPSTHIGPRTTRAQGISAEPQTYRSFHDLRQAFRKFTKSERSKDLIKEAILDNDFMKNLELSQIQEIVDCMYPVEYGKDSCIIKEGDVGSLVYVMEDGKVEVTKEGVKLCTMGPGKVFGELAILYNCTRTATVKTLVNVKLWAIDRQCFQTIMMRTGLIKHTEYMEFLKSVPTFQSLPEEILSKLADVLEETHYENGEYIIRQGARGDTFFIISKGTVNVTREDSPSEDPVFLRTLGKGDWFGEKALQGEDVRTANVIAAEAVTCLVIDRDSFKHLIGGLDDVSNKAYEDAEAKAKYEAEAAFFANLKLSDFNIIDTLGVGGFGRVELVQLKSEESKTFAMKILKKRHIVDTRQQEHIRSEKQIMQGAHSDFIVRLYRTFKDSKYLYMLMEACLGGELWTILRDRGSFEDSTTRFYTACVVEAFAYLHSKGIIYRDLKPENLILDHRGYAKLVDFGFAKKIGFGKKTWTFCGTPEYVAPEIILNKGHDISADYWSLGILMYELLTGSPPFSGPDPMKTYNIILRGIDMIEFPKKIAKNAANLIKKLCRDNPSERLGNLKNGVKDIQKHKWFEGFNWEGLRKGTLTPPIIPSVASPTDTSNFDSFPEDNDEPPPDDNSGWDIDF

[15] = molecular target: T5, cGMP-dependent protein kinase 1 (Homo sapiens); conditions: at 1 µM
[16] = molecular target: T6, cGMP-dependent protein kinase 2 (Homo sapiens) (UniProt Q13237); conditions: at 0.1 µM
T6 sequence (whole entry): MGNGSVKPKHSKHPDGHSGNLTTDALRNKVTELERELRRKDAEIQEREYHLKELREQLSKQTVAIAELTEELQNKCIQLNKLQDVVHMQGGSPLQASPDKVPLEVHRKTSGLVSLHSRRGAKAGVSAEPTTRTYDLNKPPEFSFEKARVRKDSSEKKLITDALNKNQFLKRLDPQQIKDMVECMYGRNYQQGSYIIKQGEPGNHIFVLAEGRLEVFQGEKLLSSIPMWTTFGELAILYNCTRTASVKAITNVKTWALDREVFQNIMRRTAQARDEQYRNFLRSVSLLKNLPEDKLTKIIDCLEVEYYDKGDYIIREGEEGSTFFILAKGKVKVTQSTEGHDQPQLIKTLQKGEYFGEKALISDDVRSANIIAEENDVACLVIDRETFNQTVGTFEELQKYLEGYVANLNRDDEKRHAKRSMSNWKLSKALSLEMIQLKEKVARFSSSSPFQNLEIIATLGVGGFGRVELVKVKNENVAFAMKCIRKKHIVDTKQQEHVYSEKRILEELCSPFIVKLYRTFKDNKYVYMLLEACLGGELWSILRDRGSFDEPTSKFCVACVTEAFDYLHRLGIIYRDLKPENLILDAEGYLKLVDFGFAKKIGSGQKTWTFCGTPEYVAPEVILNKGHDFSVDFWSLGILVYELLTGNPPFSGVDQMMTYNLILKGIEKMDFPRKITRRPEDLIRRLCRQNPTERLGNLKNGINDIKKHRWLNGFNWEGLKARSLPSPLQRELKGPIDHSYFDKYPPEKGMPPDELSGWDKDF

[17] = molecular target: T6, cGMP-dependent protein kinase 2 (Homo sapiens); conditions: at 1 µM
[18] = molecular target: T7, cAMP-dependent protein kinase catalytic subunit PRKX (Homo sapiens) (UniProt P51817); conditions: at 0.1 µM
T7 sequence (whole entry): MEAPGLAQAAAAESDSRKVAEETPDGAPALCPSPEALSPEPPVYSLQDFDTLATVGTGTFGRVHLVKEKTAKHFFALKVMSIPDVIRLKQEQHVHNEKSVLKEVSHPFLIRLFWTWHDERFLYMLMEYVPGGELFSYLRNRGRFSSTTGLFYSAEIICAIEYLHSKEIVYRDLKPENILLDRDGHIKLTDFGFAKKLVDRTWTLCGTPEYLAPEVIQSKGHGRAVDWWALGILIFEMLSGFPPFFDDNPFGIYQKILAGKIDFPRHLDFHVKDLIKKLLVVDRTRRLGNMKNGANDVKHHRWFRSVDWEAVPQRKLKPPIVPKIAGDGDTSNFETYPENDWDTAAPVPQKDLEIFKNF

[19] = molecular target: T7, cAMP-dependent protein kinase catalytic subunit PRKX (Homo sapiens); conditions: at 1 µM
[20] = molecular target: Rho-associated protein kinase 1 (Homo sapiens) (UniProt Q13464); conditions: at 0.1 µM;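 note: values are mean percent inhibition of ROCK1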
Chain of Rho-associated protein kinase 1 (Homo sapiens) (Q13464 2-1354 limits assumed): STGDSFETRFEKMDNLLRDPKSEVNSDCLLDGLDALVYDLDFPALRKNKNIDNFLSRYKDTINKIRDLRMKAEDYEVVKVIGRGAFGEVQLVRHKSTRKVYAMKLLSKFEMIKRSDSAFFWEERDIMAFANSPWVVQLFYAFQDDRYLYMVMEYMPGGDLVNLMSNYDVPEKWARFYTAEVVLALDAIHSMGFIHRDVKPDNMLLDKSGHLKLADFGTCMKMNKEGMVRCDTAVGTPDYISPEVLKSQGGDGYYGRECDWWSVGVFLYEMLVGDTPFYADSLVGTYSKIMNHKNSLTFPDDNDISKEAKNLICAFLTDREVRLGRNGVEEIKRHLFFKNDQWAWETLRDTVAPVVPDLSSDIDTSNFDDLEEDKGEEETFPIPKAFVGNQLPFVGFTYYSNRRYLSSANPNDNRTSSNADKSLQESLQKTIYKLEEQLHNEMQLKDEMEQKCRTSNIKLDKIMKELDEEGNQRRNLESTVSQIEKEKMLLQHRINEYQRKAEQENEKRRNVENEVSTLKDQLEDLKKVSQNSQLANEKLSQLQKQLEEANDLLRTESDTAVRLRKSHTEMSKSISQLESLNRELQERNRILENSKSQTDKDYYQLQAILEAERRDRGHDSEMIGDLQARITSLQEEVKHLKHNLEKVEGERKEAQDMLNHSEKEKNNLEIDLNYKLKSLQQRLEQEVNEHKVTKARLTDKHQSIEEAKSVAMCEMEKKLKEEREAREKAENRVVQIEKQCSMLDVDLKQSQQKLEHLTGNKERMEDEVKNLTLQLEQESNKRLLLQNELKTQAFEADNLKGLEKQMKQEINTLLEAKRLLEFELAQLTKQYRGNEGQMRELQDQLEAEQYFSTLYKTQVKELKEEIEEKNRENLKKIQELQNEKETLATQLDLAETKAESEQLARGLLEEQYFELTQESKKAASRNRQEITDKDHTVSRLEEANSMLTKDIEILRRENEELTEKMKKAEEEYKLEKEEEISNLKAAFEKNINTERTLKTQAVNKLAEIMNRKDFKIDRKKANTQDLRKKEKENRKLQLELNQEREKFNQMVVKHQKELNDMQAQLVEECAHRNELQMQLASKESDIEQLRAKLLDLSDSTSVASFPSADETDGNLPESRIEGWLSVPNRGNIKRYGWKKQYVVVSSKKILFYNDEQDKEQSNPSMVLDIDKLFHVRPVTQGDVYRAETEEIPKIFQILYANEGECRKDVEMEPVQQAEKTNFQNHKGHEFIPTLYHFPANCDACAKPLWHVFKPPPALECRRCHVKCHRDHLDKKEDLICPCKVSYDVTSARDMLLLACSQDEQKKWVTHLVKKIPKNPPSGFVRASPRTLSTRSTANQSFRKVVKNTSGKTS

Row | SMILES | inhibition [1] [%] | inhibition [2] [%] | inhibition [3] [%] | inhibition [4] [%] | inhibition [5] [%] | inhibition [6] [%] | inhibition [7] [%] | inhibition [8] [%] | inhibition [9] [%] | inhibition [10] [%] | inhibition [11] [%] | inhibition [12] [%] | inhibition [13] [%] | inhibition [14] [%] | inhibition [15] [%] | inhibition [16] [%] | inhibition [17] [%] | inhibition [18] [%] | inhibition [19] [%] | inhibition [20] [%]
1 | Nc1nccc(-c2c(-c3ccc(F)cc3)nn3cc(C(F)(F)F)ccc23)n1 | -0.26 | -0.75 | -1.18 | -0.19 | -0.16 | -0.91 | 2.07 | 0.77 | 3.05 | 1.62 | 3.04 | 0.99 | 3.75 | -0.61 | -0.49 | -0.17 | -0.08 | 0.72 | -0.61 | -0.4
2 | NS(=O)(=O)c1ccc(N/N=C2\C(=O)Nc3ccc(Cl)cc32)cc1 | 4.85 | 1.02 | 0.75 | 2.29 | 4.86 | 0.92 | 1.29 | 2.46 | 7.47 | 3.87 | 5.28 | 3.58 | 5.68 | 2.65 | 6.01 | 3.85 | 5.8 | 4.2 | 7.86 | 0.31
3 | CCS(=O)(=O)c1ccc(OC)c(Nc2nccc(N(C)c3ccc4c(C)n[nH]c4c3)n2)c1 | 3.15 | 2.77 | 2.66 | 2.68 | 2.9 | 1.61 | 2.71 | 4.99 | 6.33 | 4.18 | 3.25 | 4.79 | 4.86 | 4.43 | 2.44 | 2.68 | 3.13 | 2.11 | 2.47 | 1.77
